The values below come from PubChem BioAssay.

Each structure is given as a SMILES string. Calls of active or inactive are those of the source.

In experiment [1] the target is Albumin (Bos taurus) (UniProt P02769). The experiment can be described thus: bovine serum albumin binders on microarray, profiling panel, artefact control for SMM control protein annotation, biochemical, small-molecule microarray, Alexa647 label, 635/667 nm fluorescence (AID 1118).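 Also: score merges 667 nm emission intensity and signal-to-noise per printed compound spot.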 The following applies: BSA-A647 binding, fluorescence 635 nm, higher = more signal.
The nature of experiment [2]: small-molecule microarray binders of probe aXIP, primary screen, biochemical, NeuroSMM set, 635/667 nm fluorescence (AID 1119).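 Also: probe is the protein aXip251-270 applied at 1 µg/mL to compound-printed slides; binding of probe to printed compounds measured as 667 nm fluorescence plus signal to noise.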 Conditions: higher = more signal, called active from +8 up or from −8 down.
Experiment [3] can be described thus: small-molecule binders of probe aNOTCH3, primary screen, biochemical, small-molecule microarray, 635/667 nm fluorescence (AID 1120).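 Also: probe is a biotin-tagged antibody raised against NOTCH3 rather than NOTCH3 protein; score merges spot fluorescence near 667 nm with spot signal to noise.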 Conditions: higher = more signal.
Experiment [4] can be described thus: small-molecule binders of probe aNOTCH2, primary screen, biochemical, small-molecule microarray, 635/667 nm fluorescence (AID 1121).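 Also: score merges feature fluorescence read at 667 nm with its signal to noise.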 The following applies: higher = more signal.
For experiment [5], the target named is Carbonic anhydrase 2 (Homo sapiens) (UniProt P00918). The experiment can be described thus: CAII small-molecule binders, profiling panel, biochemical, small-molecule microarray, Alexa647-labelled CAII (AID 1122). Conditions: CAII-A647 binding fluorescence, higher = more signal.
Experiment [6] can be described thus: COS7 lysate on small-molecule microarray, probe aHis, 635 nm (AID 1123).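 Also: z-score combines 667nm fluorescence intensity with signal-to-noise per printed compound spot.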 Conditions: COS7 cell lysate, fluorescence, higher = more signal.
A short description of experiment [7]: compound binding in COS7 lysate, probe aLAP1, primary screen, cell lysate, small-molecule microarray (AID 1124).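 Also: lysate comes from COS7 cells expressing LAP1 and is applied at 0.3 µg/mL; score merges spot fluorescence near 667 nm with signal-to-noise over triplicate slides.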 The following applies: probe aLAP1, fluorescence, higher = more signal.
In experiment [8] the test system is Sam68 (KHDRBS1). The experiment can be described thus: Sam68 small-molecule binders, primary screen, biochemical, small-molecule microarray, 635 nm fluorescence (AID 1125).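 Also: score merges 667 nm channel intensity with signal to noise over triplicate slides.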 Conditions: small-molecule microarray binding, higher = more signal.
The subject of experiment [9] is Chordin-like protein 2 (CHRDL2). In words: CHRDL2 small-molecule binders, primary screen, biochemical, small-molecule microarray, 635 nm fluorescence (AID 1126).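 Also: printed compound slides probed with Chrdl2 protein at 4 µg/mL for 1 h at 4 C; score merges 667 nm emission intensity with signal to noise over three replicate slides.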 The following applies: small-molecule microarray binding, fluorescence 635 nm; higher = more signal.
For experiment [10], the target named is Concanavalin-A (Canavalia ensiformis) (UniProt P02866). The experiment can be described thus: ConA small-molecule binders, primary screen, artefact control for SMM control protein annotation, biochemical, small-molecule microarray, Alexa647 label, 635 nm (AID 1127).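 Also: z combines 667 nm emission intensity with signal-to-noise across three replicate slides.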 The following applies: ConA-A647 binding fluorescence, higher = more signal.
The nature of experiment [11]: anti-His antibody binders, primary screen, artefact control for SMM control protein annotation, biochemical, small-molecule microarray, 635 nm fluorescence (AID 1128).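 Also: score merges feature fluorescence with signal-to-noise for each printed compound spot.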 The following applies: anti-His Alexa647 antibody binding, higher = more signal.
In experiment [12] the test system is Human papillomavirus type 1a E7 protein (residues 1-88). The experiment can be described thus: HPV1a E7 small-molecule binders, primary screen, biochemical, small-molecule microarray, residues 1-88, 635 nm (AID 1129). Conditions: small-molecule microarray binding, fluorescence 635 nm; higher = more signal.
The target of experiment [13] is Focal adhesion kinase 1 (Homo sapiens) (UniProt Q05397). The experiment can be described thus: small-molecule microarray binders of FAK, primary screen, biochemical, 635/667 nm fluorescence, BSA, DTT (AID 1130).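 Also: composite of spot emission at 667 nm and signal to noise over triplicate slides.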 Conditions: PTK2 binding, 635 nm fluorescence, higher = more signal.
The subject of experiment [14] is Fibrinogen (Alexa647-labelled). In words: fibrinogen binders on compound microarrays, profiling panel, artefact control for SMM control-protein annotation, biochemical, small-molecule microarray, 635/667 nm fluorescence (AID 1131).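 Also: z-score merges 667 nm fluorescence with per-spot signal-to-noise over triplicate slides.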 Conditions: fibrinogen-A647 binding fluorescence, higher = more signal.
The target in experiment [15] is Follistatin (Homo sapiens) (UniProt P19883). The experiment can be described thus: follistatin binders on small-molecule microarrays, primary screen, biochemical, small-molecule microarray, 635/667 nm fluorescence (AID 1132). The following applies: FST binding, 635 nm fluorescence, higher = more signal.
In experiment [16] the target is Fibroblast growth factor 2 (Homo sapiens) (UniProt P09038). In words: FGF2 binders on small-molecule microarrays, primary screen, biochemical, small-molecule microarray, 635/667 nm fluorescence (AID 1133). The following applies: small-molecule microarray binding, FGF2, fluorescence 635/667; higher = more signal.
The nature of experiment [17]: mitochondrial membrane potential change in A549 cells, profiling panel, cell-based, JC-1 fluorescence, basal, 24 h, 100 nL (AID 1138).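 Also: A549 lung adenocarcinoma cells under basal conditions with no added stimulus; test concentration not given here.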 The following applies: higher = more signal.
Experiment [18] relates to Lefty1. The experiment can be described thus: Lefty1 binders on small-molecule microarrays, primary screen, biochemical, small-molecule microarray, 635/667 nm fluorescence (AID 1139). The following applies: small-molecule microarray binding, fluorescence 635/667; higher = more signal.
For experiment [19], the system named is wheat germ agglutinin (Triticum aestivum), Alexa647-labelled. In words: wheat germ agglutinin binders on compound microarrays, profiling panel, artefact control for SMM control-protein annotation, biochemical, small-molecule microarray, 635/667 nm fluorescence (AID 1140).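 Also: score merges 667 nm feature emission with signal to noise over triplicate slides.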 Conditions: WGA-A647 binding, 635 nm fluorescence, higher = more signal.
Experiment [20] has as its target Luciferin 4-monooxygenase (Photinus pyralis) (UniProt P08659). The experiment can be described thus: firefly luciferase enzyme inhibitors, primary screen, biochemical, luminescence, purified enzyme, 2006 set (AID 1141).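 Also: cell-free assay with purified firefly luciferase at 100 ng per well in PBS; test concentration not given here.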 Conditions: SteadyGlo luminescence, 30 min, higher = more signal, called active from +8 up or from −8 down.

Albumin (Bos taurus), sequence (P02769 whole entry, looked up): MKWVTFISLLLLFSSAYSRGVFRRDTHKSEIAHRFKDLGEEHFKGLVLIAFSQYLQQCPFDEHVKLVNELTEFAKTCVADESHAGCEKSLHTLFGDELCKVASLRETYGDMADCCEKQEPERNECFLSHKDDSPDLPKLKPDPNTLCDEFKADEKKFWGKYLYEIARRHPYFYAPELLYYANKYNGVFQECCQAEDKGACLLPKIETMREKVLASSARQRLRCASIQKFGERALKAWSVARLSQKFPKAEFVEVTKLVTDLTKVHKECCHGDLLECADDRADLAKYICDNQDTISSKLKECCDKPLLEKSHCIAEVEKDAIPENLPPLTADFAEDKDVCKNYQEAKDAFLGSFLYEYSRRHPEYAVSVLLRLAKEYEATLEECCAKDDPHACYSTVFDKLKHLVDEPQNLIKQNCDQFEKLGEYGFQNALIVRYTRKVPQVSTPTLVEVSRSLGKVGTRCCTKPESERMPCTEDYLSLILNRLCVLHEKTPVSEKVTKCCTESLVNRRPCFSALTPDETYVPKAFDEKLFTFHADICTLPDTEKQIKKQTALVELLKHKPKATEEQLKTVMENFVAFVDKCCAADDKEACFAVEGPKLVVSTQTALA
Luciferin 4-monooxygenase (Photinus pyralis), sequence (P08659 whole entry, looked up): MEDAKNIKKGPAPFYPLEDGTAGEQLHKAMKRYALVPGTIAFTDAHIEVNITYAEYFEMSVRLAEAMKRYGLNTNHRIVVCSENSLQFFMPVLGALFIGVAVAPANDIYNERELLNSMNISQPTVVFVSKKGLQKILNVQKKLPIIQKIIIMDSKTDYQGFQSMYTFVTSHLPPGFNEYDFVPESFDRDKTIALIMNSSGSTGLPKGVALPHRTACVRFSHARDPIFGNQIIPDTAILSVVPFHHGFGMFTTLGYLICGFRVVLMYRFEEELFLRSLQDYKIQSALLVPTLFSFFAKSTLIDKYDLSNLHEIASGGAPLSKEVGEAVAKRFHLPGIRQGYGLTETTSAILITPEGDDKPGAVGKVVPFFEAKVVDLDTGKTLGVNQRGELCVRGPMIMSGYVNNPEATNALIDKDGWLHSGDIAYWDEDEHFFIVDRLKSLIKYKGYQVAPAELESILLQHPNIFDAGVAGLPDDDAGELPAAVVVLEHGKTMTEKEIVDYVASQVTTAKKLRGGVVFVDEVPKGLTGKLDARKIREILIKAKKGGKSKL
Follistatin (Homo sapiens), sequence (P19883 whole entry, looked up): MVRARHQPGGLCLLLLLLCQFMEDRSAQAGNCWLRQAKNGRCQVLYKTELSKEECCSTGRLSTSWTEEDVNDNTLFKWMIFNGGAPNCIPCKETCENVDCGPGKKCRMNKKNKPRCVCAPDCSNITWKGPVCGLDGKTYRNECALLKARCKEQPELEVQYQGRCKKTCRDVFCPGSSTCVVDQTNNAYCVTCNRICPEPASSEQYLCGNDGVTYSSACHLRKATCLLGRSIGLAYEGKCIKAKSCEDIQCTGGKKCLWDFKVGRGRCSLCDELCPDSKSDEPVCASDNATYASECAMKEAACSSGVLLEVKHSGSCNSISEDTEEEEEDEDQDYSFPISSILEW
Focal adhesion kinase 1 (Homo sapiens), sequence (Q05397 whole entry, looked up): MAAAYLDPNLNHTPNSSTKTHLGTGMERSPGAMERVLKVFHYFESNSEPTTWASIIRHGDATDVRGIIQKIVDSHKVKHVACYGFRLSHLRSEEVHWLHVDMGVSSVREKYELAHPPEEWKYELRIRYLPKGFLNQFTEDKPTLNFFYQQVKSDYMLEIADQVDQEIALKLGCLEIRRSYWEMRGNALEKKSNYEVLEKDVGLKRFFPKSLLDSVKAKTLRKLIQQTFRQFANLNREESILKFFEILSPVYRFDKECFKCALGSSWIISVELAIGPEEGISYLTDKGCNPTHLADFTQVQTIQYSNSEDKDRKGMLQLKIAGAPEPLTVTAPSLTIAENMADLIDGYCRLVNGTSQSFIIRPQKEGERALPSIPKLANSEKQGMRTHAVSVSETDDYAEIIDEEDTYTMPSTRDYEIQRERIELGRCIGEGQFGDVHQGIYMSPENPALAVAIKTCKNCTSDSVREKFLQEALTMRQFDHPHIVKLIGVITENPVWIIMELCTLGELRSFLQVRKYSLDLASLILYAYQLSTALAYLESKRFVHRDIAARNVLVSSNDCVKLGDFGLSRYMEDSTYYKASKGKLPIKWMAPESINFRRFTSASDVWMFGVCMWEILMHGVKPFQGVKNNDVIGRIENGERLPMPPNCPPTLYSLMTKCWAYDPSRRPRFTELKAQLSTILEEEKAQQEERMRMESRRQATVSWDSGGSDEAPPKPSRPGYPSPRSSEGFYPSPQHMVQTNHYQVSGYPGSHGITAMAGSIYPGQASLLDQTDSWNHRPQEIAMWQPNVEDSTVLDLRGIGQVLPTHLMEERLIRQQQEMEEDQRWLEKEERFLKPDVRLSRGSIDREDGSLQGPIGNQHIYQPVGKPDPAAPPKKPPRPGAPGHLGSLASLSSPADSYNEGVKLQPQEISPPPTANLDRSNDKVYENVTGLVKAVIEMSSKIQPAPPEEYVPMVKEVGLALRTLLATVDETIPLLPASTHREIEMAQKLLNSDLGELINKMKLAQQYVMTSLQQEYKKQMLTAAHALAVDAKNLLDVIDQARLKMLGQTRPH
Concanavalin-A (Canavalia ensiformis), sequence (P02866 whole entry, looked up): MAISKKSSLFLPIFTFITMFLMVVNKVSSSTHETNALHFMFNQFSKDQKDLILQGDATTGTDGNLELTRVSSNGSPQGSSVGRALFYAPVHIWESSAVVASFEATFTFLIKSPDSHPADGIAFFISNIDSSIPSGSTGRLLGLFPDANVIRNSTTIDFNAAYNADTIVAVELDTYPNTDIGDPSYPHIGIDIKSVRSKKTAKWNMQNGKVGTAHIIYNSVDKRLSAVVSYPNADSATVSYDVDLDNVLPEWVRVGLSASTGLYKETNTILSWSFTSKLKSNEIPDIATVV
Fibroblast growth factor 2 (Homo sapiens), sequence (P09038 whole entry, looked up): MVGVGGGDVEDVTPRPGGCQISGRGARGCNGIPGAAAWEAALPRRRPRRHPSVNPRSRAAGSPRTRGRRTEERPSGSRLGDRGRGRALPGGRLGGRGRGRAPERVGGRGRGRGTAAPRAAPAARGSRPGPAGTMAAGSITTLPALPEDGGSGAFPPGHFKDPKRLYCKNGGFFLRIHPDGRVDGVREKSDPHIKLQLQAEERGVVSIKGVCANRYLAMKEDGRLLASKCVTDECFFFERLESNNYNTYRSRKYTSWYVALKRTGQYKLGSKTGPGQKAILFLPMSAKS

For `O=C1[C@H]2[C@H]3[C@H](O)[C@H](O)CC(=NOC[C@@H](O)COCc4ccco4)[C@H]3CC[C@H]2C(=O)N1C1CCCCC1`, the composite z-score is -0.709 in [1]; 0.0459 in experiment [3]; -0.258 in experiment [4]; -0.379 in experiment [5]; -0.317 in [6]; -0.342 in experiment [7]. Besides, the composite z-score in experiment [8] is 0.191; in experiment [9], 1.42; in experiment [10], -0.843; in experiment [11], -0.0844; in experiment [12], -0.476; in experiment [13], -0.329. Also, the composite z-score was -1.02 in experiment [14]; 1.21 in experiment [15]; 1.07 in experiment [16]; 1.3 in experiment [18]; -1.22 in experiment [19]. For the same molecule, the composite Z-score in experiment [2] was -0.47 (inactive). For the same molecule, the z-score is -0.948 in [17] and 0.822 (inactive) in [20].
Turning to `CC(CCN1CCc2nc(-c3ccccc3)c(-c3ccccc3)cc2C1)=NO[C@@H](C)c1cn([C@H](CO)Cc2ccccc2)nn1`, the composite z-score in [1] is 0.908; in experiment [3] it was 0.0242; in experiment [4], -0.117; in [5], 0.526; in [6], -0.478; in experiment [7] it was -0.208. Further, the composite z-score in experiment [8] is -0.163; in experiment [9] it was 0.0808; in experiment [10], -0.602; in experiment [11], -0.0253; in experiment [12] it was 0.219; in experiment [13], 0.0807. In addition, the composite z-score in experiment [14] turned out to be 0.929; in experiment [15] it was 0.408; in experiment [16] it was 0.453; in [18], 0.342; in experiment [19], 0.706. In experiment [2], the composite Z-score is 0.715 (inactive). Besides, the z-score in [17] was 1.22; in experiment [20] it was -1.77 (inactive).
As for `CCOC(=O)NN=C1C[C@@H](O)[C@@H](O)[C@@H]2[C@@H]3C(=O)N(C[C@@H]4CCCO4)C(=O)[C@@H]3CC[C@@H]12`, the composite z-score in [1] was 0.16; in [3], 0.0927; in [4], -0.166; in [5], 0.0815; in experiment [6], 0.361; in experiment [7], 0.649. For the same molecule, the composite z-score in experiment [8] amounted to 0.339; in [9] it was 0.0214; in experiment [10] it was 0.437; in experiment [11] it was 0.193; in [12] it was 0.329; in [13] it was 0.295. Moreover, the composite z-score in experiment [14] was 0.216; in experiment [15], 0.306; in experiment [16], 0.436; in [18] it was 0.344; in experiment [19], 0.386. For the same molecule, in experiment [2], the composite Z-score is -0.354 (inactive). For the same molecule, the z-score in [17] is 0.39; in experiment [20], -0.439 (inactive).
As for `CCOC(=O)[C@H](Cc1ccccc1)NC(=O)CCC1CC(OC(=O)NCc2ccc3c(c2)OCO3)CC2(CCCC(COC(=O)NCc3cccc(C(F)(F)F)c3)O2)O1` (stereo not given in full), the composite z-score is -0.0075 in experiment [1]; 0.0224 in experiment [3]; -0.123 in [4]; -0.106 in experiment [5]; 0.287 in experiment [6]; -0.0375 in experiment [7]. Also, the composite z-score in experiment [8] was 0.843; in [9], 0.393; in experiment [10] it was 0.546; in experiment [11] it was 1; in [12] it was 0.355; in experiment [13], -0.15. Also, the composite z-score in [14] is -0.416; in experiment [15] it was 0.916; in experiment [16] it was 1.01; in [18], 0.955; in experiment [19], 0.229. In experiment [2], the composite Z-score was -0.944 (inactive). Besides, the values for the z-score in experiment [17] and in experiment [20] were -0.659 and 0.794 (inactive), respectively.
As for `O=C1C2=CC[C@H]3C(=O)N(Cc4ccc5c(c4)OCO5)C(=O)[C@H]3[C@H]2[C@H](O)[C@@H]2O[C@H]12`, the composite z-score in experiment [1] is -0.176; in experiment [3] it was -0.0229; in [4], -0.14; in experiment [5] it was -0.0365; in experiment [6], -0.142; in [7], 0.397. The composite z-score in experiment [8] turned out to be 0.21; in experiment [9], 0.529; in experiment [10] it was 0.534; in [11], 1.06; in experiment [12], 0.383; in experiment [13] it was 0.009. In addition, the composite z-score in experiment [14] was 0.459; in experiment [15], 0.281; in experiment [16], 0.597; in [18] it was 0.408; in [19], -0.0306. In addition, the composite Z-score in [2] was 0.0248 (inactive). Besides, the z-score in [17] was 0.738; in experiment [20], -0.272 (inactive).
In the case of `CCCCC(=C=CC[C@H](O)c1ccccc1OCCO)C[C@H](O)COCc1ccccc1`, the composite z-score in experiment [1] is 0.355; in [3], -0.0362; in [4], -0.147; in experiment [5], 0.669; in experiment [6], 0.0513; in [7], 1.27. Further, the composite z-score in experiment [8] was -0.0664; in experiment [9], -0.632; in experiment [10], 0.874; in experiment [11], -1.29; in [12], -0.138; in experiment [13], 0.329. The composite z-score is -0.256 in experiment [14]; 0.103 in experiment [15]; 0.189 in [16]; -0.0107 in experiment [18]; -0.142 in experiment [19]. Also, the composite Z-score in experiment [2] is 2.26 (inactive). The values for the z-score in experiment [17] and in experiment [20] were 0.544 and -0.676 (inactive), respectively.
